YB-1 expr inh: YB-1 expression inhibition; U2OS, qRT-PCR YB-1 vs CDIP delta delta Cp, 16 h; active compounds read high; zero = DMSO, each unit about twofold; delta delta Cp (YB-1 minus CDIP) (no concentration beside the values); hit rate 0.37% among 30,000;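 active = delta delta Cp rounded down to an integer at or above 3, about 3 SD of DMSO wells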;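 also: higher means less YB-1 transcript or more CDIP transcript relative to DMSO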
NOMO-1 viab: STK33 inhibitor candidate reducing NOMO-1 cell viability | NOMO-1 AML viability, CellTiter-Glo luminescence, 72 h | inhibition, % (no concentration beside the values) | hit rate 7.5% among 37,000 | AID 2330; in the data active = inhibition above about 80%; inconclusive = no clear call, values can overlap the other calls
PD-1 reversal: activators reversing PD-1 mediated T-cell inhibition; primary human CD4 T cells, PD-L1 beads, CellTiter-Glo 96 h; activation, % (concentration not given with the values); 29,000 tested, under 10 active; AID 2316; call rule not given here
Hedgehog inh: Sonic Hedgehog pathway inhibition. Shh-LIGHT2 Gli-luciferase reporter, 30 h. inhibition, % (no concentration beside the values). hit rate 2.1% among 22,000. AID 2313;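 active = mean inhibition across valid replicates above about 65%, limit read from the data; inconclusive = mean under the limit, yet half or more replicates past it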;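 also: pathway switched on by Shh-conditioned medium diluted 1 in 25 in low serum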
MITF inhib: inhibitors of MITF. TRPM1 promoter luciferase, luminescence, 24 h. inhibition, % (test concentration not listed). hit rate 0.28% among 37,000. AID 2240; in the data active = inhibition above about 85%; inconclusive = no clear call, values can overlap the other calls; inactive = below about 68%;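 also: human melanocyte line stably carrying TRPM1 promoter luciferase reporter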
Numbers stand for hits; n = inactive; u = inconclusive; x = not tested or not shown. In the library only some 7.4% were active in any assay of this set; here they are far more common.

SMILES	YB-1 expr inh	NOMO-1 viab	PD-1 reversal	Hedgehog inh	MITF inhib
Cc1noc(C)c1S(=O)(=O)Nc1ccc2c(c1)C(=O)N([C@@H](C)CO)C[C@@H](C)[C@H](CN(C)C(=O)Nc1ccc(C(F)(F)F)cc1)O2	n	n	n	n	n
Cc1c(C)c(C)c(CSc2ccccc2N)c(C)c1C	n	91	n	x	n
CCc1oc2ccccc2c1C(=O)c1ccc(OC(C)=O)cc1	n	136	n	n	n
CCCN(C)C[C@@H]1OCCCC[C@@H](C)Oc2ccc(NS(C)(=O)=O)cc2C(=O)N([C@H](C)CO)C[C@@H]1C	n	n	x	n	n
CNC[C@@H]1OCCCC[C@@H](C)Oc2ccc(NS(=O)(=O)c3cccs3)cc2C(=O)N([C@H](C)CO)C[C@@H]1C	n	n	n	x	n
C[C@H]1CN([C@@H](C)CO)C(=O)c2cccc(NS(=O)(=O)c3ccc(F)cc3)c2O[C@H]1CN(C)Cc1ccc(Cl)c(Cl)c1	n	n	n	n	n
CCNc1nc(NC(C)(C)C)nc(N(C#N)CC(=O)OC)n1	x	n	n	x	n
O=C(CSc1nnc(-c2cccc(Cl)c2)n1-c1ccccc1)Nc1ccccc1-c1ccccc1	x	142.0	n	x	n
C[C@@H]1CN([C@@H](C)CO)C(=O)c2cccc(NS(=O)(=O)c3ccccc3)c2O[C@H]1CN(C)Cc1ccc(Oc2ccccc2)cc1	n	n	x	n	n
COc1ccc(S(=O)(=O)Nc2cccc3c2O[C@@H](CN(C)Cc2ccc(Cl)c(Cl)c2)[C@@H](C)CN([C@H](C)CO)C3=O)cc1	n	114.8	n	114.9	n
C[C@H]1CN([C@@H](C)CO)C(=O)Cc2cc(NC(=O)NC3CCCCC3)ccc2O[C@@H]1CN(C)Cc1ccc(Cl)c(Cl)c1	n	105	n	u	n
C[C@@H]1CN([C@H](C)CO)C(=O)Cc2cc(NC(=O)CCN3CCOCC3)ccc2O[C@@H]1CN(C)Cc1ccc(C(F)(F)F)cc1	n	n	x	x	n
C[C@H]1CN([C@@H](C)CO)C(=O)c2cc(NC(=O)Nc3cccc4ccccc34)ccc2O[C@@H]1CN(C)Cc1ccc(Cl)c(Cl)c1	n	109	n	n	n
C=C1C(=O)O[C@@H]2/C=C(/C)[C@@H]3C/C=C(/C[C@@H](OC(=O)/C(=C/CO)CO)[C@@H]12)C[C@@](O)(C(C)C)C(=O)O3	n	107.5	n	u	n
COc1cccc(OCC(=O)Nc2ccc(-c3nc4ccccc4[nH]3)cc2)c1	x	n	n	x	n
C[C@@H]1CN([C@H](C)CO)C(=O)Cc2cc(NC(=O)NC3CCCCC3)ccc2O[C@@H]1CN(C)Cc1ccncc1	n	n	n	n	n
C[C@H]1CN([C@@H](C)CO)C(=O)c2cc(NC(=O)NC3CCCCC3)ccc2O[C@@H]1CN(C)Cc1ccc(-c2ccccc2)cc1	n	n	n	x	n
C[C@H]1CN([C@@H](C)CO)C(=O)c2cccc(NC(=O)C3CC3)c2O[C@@H]1CN(C)S(=O)(=O)c1ccc(Cl)cc1	n	n	n	n	n
C[C@@H]1CN([C@H](C)CO)C(=O)c2cc(NC(=O)Nc3ccccc3)ccc2O[C@@H]1CN(C)C(=O)Nc1ccc(C(F)(F)F)cc1	n	86.7	n	n	n
COc1ccc(S(=O)(=O)Nc2cccc3c2O[C@H](CN(C)Cc2ccc(Cl)c(Cl)c2)[C@H](C)CN([C@@H](C)CO)C3=O)cc1	n	n	n	n	n
C=C(C)C(=O)O[C@H]1C[C@@]2(C)OC(=CC2=O)/C(COC(C)=O)=C\[C@H]2OC(=O)C(=C)C12 (some centres undefined)	n	120	n	u	n
C[C@@H]1CN([C@@H](C)CO)C(=O)c2cc(NS(=O)(=O)c3cn(C)cn3)ccc2O[C@H]1CN(C)Cc1ccc(-c2ccccc2)cc1	n	n	n	x	n
C[C@@H]1CN([C@H](C)CO)C(=O)Cc2cc(NS(=O)(=O)c3ccc(F)cc3)ccc2O[C@@H]1CN(C)Cc1ccccc1	n	n	n	n	n
CC(C(=O)Oc1cccc2cccnc12)N1C(=O)c2ccccc2C1=O (centres undefined)	x	127	n	x	n
O=C(CCCCC(=O)N/N=C/c1cc(Br)cc(Br)c1O)NO	n	x	x	x	x
C[C@@H]1CCCCO[C@@H](CN(C)C(=O)c2ccncc2)[C@@H](C)CN([C@H](C)CO)C(=O)c2cc(NC(=O)C3CCCCC3)ccc2O1	n	n	n	n	n
C[C@@H]1CN([C@@H](C)CO)C(=O)Cc2cc(NC(=O)Nc3ccc(C(F)(F)F)cc3)ccc2O[C@@H]1CN(C)C(=O)Nc1cccc2ccccc12	n	83	n	n	n
